From PubChem BioAssay

Experiment: DUSP6 inhibitors restoring Erk phosphorylation by chemical complementation, primary imaging in DUSP6-transfected HeLa (AID 609)
Conditions: HeLa MKP-3 transfected, phospho-Erk imaging KS statistic; measured here: cell density z-score; at 10 µM; cells stimulated with TPA for 15 min

| SMILES | z-score |
| --- | --- |
| Cc1nc(NS(=O)(=O)c2ccccc2)sc1NC(=O)OCCN(C)C | 1.66 |
| Cn1c(=O)n(CCc2ccccc2)c(=O)c2c1ncn2Cc1ccccc1 | -0.468 |
| CC(C)OC(=O)c1nn2c(C(F)(F)F)cc(-c3ccc(Br)o3)nc2c1Br | -1.28 |
| CCCc1nn(C)c2c1C(c1cccnc1)C(C#N)=C(N)O2 (stereo not given) | 0.834 |
| Cc1ccccc1NC(=O)NCCc1nc2ccccc2[nH]1 | -1.18 |
| Nc1c(Br)cc2oc(-c3ccccc3)nc2c1Br | -0.358 |
| CCCc1[nH]nc2c1C(c1c(C)nn(-c3ccccc3)c1Cl)C(C#N)=C(N)O2 (stereo not given) | 1.26 |
| COC(=O)c1c(NC(=O)c2nn(C)cc2Cl)sc2c1CCCC2 | -0.637 |
| Cc1cc(=O)oc(C)c1C(=O)Nc1cccc2nonc12 | 1.68 |
| CC(C)c1nc(N2CCOCC2)c(C#N)c2c1CCC2 | 0.739 |
| CCOC(=O)c1c(C)n(C)c2ccc(OC)c(NC(=O)CN3CCN(Cc4ccccc4)CC3)c12 | -0.908 |
| CC(C)CC(NC(=O)OC(C)(C)C)C(=O)NCc1ccccc1 (stereo not given) | 1.56 |
| O=c1[nH]nc2n1CCCCC2 | 1.3 |
| Cc1ccc(N(CN2C(=O)NC(C)(C)C2=O)CN2C(=O)NC(C)(C)C2=O)cc1 | 0.539 |
| CC1CN(C2CCN(S(=O)(=O)c3ccc4ccccc4c3)CC2)CC(C)O1 (stereo not given) | 0.701 |
| CC(C)(C)C1CCC2(CC1)C(C#N)=C(SCC(=O)Nc1ccccc1)NC(=O)C2C#N (stereo not given) | -1.51 |
| CCOC(=O)c1cc2c(=O)n3cccc(C)c3nc2n(Cc2cccnc2)c1=N | 0.481 |
| OC(CNCCCN1CCCCC1)COc1ccccc1 (stereo not given) | -0.145 |
| Cc1ccc(-c2ccccc2NC(=O)C2C3C=CC(C3)C2C(=O)O)o1 (stereo not given) | 0.45 |
| Cn1c(=O)c2c3c(sc2n2c(SCC(N)=O)nnc12)CC(C(C)(C)C)CC3 (stereo not given) | 1.25 |

| SMILES | z-score |
| --- | --- |
| CCOc1cccc(-c2nn3c(-c4ccccn4)nnc3s2)c1 | 0.204 |
| Cn1c(=O)n(C)c2cc(C(=O)c3ccccc3)ccc21 | 2.47 |
| CCC(=O)OC1=C2C(=Nc3c(c(=O)n(C)c(=O)n3C)C2c2ccccc2)c2ccccc21 (stereo not given) | -0.341 |
| Cc1ccsc1C1NC(=O)c2c(sc3c2CCCC3)N1 (stereo not given) | -1.62 |
| CCCCc1ccc(NC(=O)CSC2=C(C#N)C(c3ccco3)C3=C(CCCC3=O)N2)cc1 (stereo not given) | 0.415 |
| CCCCNc1nc2c(c(=O)n(C)c(=O)n2C)n1Cc1cccc(OC)c1 | 0.299 |
| Cc1c(CCC#N)c(N2CCCCC2)n2c(nc3ccccc32)c1C#N | 0.117 |
| CN(C)C/C(Cl)=C(\Cl)c1ccccc1 | -1.42 |
| CC(C)Cc1nc(N2CCCCC2)c(C#N)c2c1CCC2 | -1.47 |
| CCCCCc1nc2sc3c(c2c(=O)n1N)CCC3 | -1.49 |
| CCOC(=O)Cn1c(SC)nc2sc3c(c2c1=O)CC(C)(C)OC3 | 1.23 |
| Cc1ccc(SCc2nnc(N)s2)cc1 | -0.876 |
| CC(C)Cc1nc(N2CCOCC2)c(C#N)c2c1CCC2 | -1.23 |
| CCOc1ccc(Cn2c(O)cc(=O)[nH]c2=O)cc1 | 0.509 |
| Cc1ccc(S(=O)(=O)NC(=O)NCc2ccc3c(c2)OCO3)cc1 | -0.395 |
| CCCCn1c(-c2ccc(Cl)cc2)nc2c(=O)n(C)c(=O)[nH]c21 | 0.0253 |
| CCCCNC(=O)C(C#N)c1nc2ccccc2nc1N1CCN(Cc2ccc3c(c2)OCO3)CC1 (stereo not given) | -1.05 |
| c1ccc(-c2nnc3sc(Cc4cccs4)nn23)cc1 | 0.71 |
| CC(=O)C1=C(O)C(=O)N(c2cccc(C(=O)O)c2)C1c1ccc(F)cc1 (stereo not given) | -0.487 |
| Cc1ccc(OCc2nnc(NC(=O)c3ccco3)s2)c(C)c1 | -0.686 |

Same assay, conditions: HeLa MKP-3 transfected, phospho-Erk imaging KS statistic; measured here: nuclear c-Myc green intensity z-score; at 10 µM; cells stimulated with TPA for 15 min

| SMILES | z-score |
| --- | --- |
| Cc1nc(NS(=O)(=O)c2ccccc2)sc1NC(=O)OCCN(C)C | -0.339 |
| Cn1c(=O)n(CCc2ccccc2)c(=O)c2c1ncn2Cc1ccccc1 | 1.76 |
| CC(C)OC(=O)c1nn2c(C(F)(F)F)cc(-c3ccc(Br)o3)nc2c1Br | -0.277 |
| CCCc1nn(C)c2c1C(c1cccnc1)C(C#N)=C(N)O2 (stereo not given) | 0.991 |
| Cc1ccccc1NC(=O)NCCc1nc2ccccc2[nH]1 | -0.333 |
| Nc1c(Br)cc2oc(-c3ccccc3)nc2c1Br | -0.383 |
| CCCc1[nH]nc2c1C(c1c(C)nn(-c3ccccc3)c1Cl)C(C#N)=C(N)O2 (stereo not given) | 0.14 |
| COC(=O)c1c(NC(=O)c2nn(C)cc2Cl)sc2c1CCCC2 | -1.15 |
| Cc1cc(=O)oc(C)c1C(=O)Nc1cccc2nonc12 | -1.68 |
| CC(C)c1nc(N2CCOCC2)c(C#N)c2c1CCC2 | -0.974 |
| CCOC(=O)c1c(C)n(C)c2ccc(OC)c(NC(=O)CN3CCN(Cc4ccccc4)CC3)c12 | 0.5 |
| CC(C)CC(NC(=O)OC(C)(C)C)C(=O)NCc1ccccc1 (stereo not given) | -1.58 |
| O=c1[nH]nc2n1CCCCC2 | -1.27 |
| Cc1ccc(N(CN2C(=O)NC(C)(C)C2=O)CN2C(=O)NC(C)(C)C2=O)cc1 | 0.101 |
| CC1CN(C2CCN(S(=O)(=O)c3ccc4ccccc4c3)CC2)CC(C)O1 (stereo not given) | -1.69 |
| CC(C)(C)C1CCC2(CC1)C(C#N)=C(SCC(=O)Nc1ccccc1)NC(=O)C2C#N (stereo not given) | -1.06 |
| CCOC(=O)c1cc2c(=O)n3cccc(C)c3nc2n(Cc2cccnc2)c1=N | -1.62 |
| OC(CNCCCN1CCCCC1)COc1ccccc1 (stereo not given) | 0.177 |
| Cc1ccc(-c2ccccc2NC(=O)C2C3C=CC(C3)C2C(=O)O)o1 (stereo not given) | -0.671 |
| Cn1c(=O)c2c3c(sc2n2c(SCC(N)=O)nnc12)CC(C(C)(C)C)CC3 (stereo not given) | -0.417 |

| SMILES | z-score |
| --- | --- |
| CCOc1cccc(-c2nn3c(-c4ccccn4)nnc3s2)c1 | -0.822 |
| Cn1c(=O)n(C)c2cc(C(=O)c3ccccc3)ccc21 | -0.33 |
| CCC(=O)OC1=C2C(=Nc3c(c(=O)n(C)c(=O)n3C)C2c2ccccc2)c2ccccc21 (stereo not given) | 0.242 |
| Cc1ccsc1C1NC(=O)c2c(sc3c2CCCC3)N1 (stereo not given) | -0.46 |
| CCCCc1ccc(NC(=O)CSC2=C(C#N)C(c3ccco3)C3=C(CCCC3=O)N2)cc1 (stereo not given) | 1.7 |
| CCCCNc1nc2c(c(=O)n(C)c(=O)n2C)n1Cc1cccc(OC)c1 | -0.341 |
| Cc1c(CCC#N)c(N2CCCCC2)n2c(nc3ccccc32)c1C#N | -1.2 |
| CN(C)C/C(Cl)=C(\Cl)c1ccccc1 | -0.391 |
| CC(C)Cc1nc(N2CCCCC2)c(C#N)c2c1CCC2 | 0.461 |
| CCCCCc1nc2sc3c(c2c(=O)n1N)CCC3 | 2.03 |
| CCOC(=O)Cn1c(SC)nc2sc3c(c2c1=O)CC(C)(C)OC3 | -1.44 |
| Cc1ccc(SCc2nnc(N)s2)cc1 | -0.003 |
| CC(C)Cc1nc(N2CCOCC2)c(C#N)c2c1CCC2 | 0.0175 |
| CCOc1ccc(Cn2c(O)cc(=O)[nH]c2=O)cc1 | 0.944 |
| Cc1ccc(S(=O)(=O)NC(=O)NCc2ccc3c(c2)OCO3)cc1 | 0.582 |
| CCCCn1c(-c2ccc(Cl)cc2)nc2c(=O)n(C)c(=O)[nH]c21 | -0.817 |
| CCCCNC(=O)C(C#N)c1nc2ccccc2nc1N1CCN(Cc2ccc3c(c2)OCO3)CC1 (stereo not given) | -1.11 |
| c1ccc(-c2nnc3sc(Cc4cccs4)nn23)cc1 | -1.88 |
| CC(=O)C1=C(O)C(=O)N(c2cccc(C(=O)O)c2)C1c1ccc(F)cc1 (stereo not given) | -0.742 |
| Cc1ccc(OCc2nnc(NC(=O)c3ccco3)s2)c(C)c1 | -0.603 |
